Shown are actives, neighbours in structure and some others; about 12% of the full set was active somewhere.
Sfp PPTase inh: inhibitors of Bacillus subtilis Sfp phosphopantetheinyl transferase. Q9F4F7. Biochemical Sfp PPTase activity, qHTS. Potency, µM, without a hit: largest response in the series, negative = inhibition, usual class: inhibitors. 3.5% of 310,000 active. AID 1490;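 further: the enzyme is Sfp with the accession as filed and its product quenches rhodamine fluorescence; 0% = enzyme reaction without inhibitor and -100% = no enzyme wells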
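Step 1, compound plus 15 nM Sfp-PPTase, 15 min, room temperature. Step 2, add rhodamine-CoA (5 uM) and BHQ-2-YbbR (12.5 uM). Step 3, read 525/598 nm fluorescence at 0 and 30 min.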
JMJD2A Tudor: JMJD2A Tudor domain (human) inhibition; 4.4% of 390,000 active; O75164; AlphaScreen JMJD2A-Tudor / H3K4me3 peptide binding; AID 504339; Potency, µM (top dose mostly 114 µM), without a hit: at the top dose activity change, negative = inhibition, most hits filed as inhibitors; further: on the % scale 0 is the no-effect control and ±100 the full control effect; nearly all actives have a fitted effect of over 50% in size
BAZ2B block: blocks human BAZ2B | Q9UIF8 | AlphaScreen BAZ2B-H3K14Ac peptide displacement | Potency, µM (top dose mostly 114 µM), for the others: at the top dose activity change, negative = inhibition, usual class: inhibitors | 4.4% of 360,000 active | AID 504333; further: on the % scale 0 is the no-effect control and ±100 the full control effect; nearly all actives have a fitted effect of over 60% in size
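Complex of BAZ2B and biotin-H3K14Ac (50 nM apiece) forms over 30 min at RT, then faces library compounds up to 110 uM for another 30 min; AlphaScreen beads added, 20 min dark incubation, luminescence read.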
PLK1 PBD inh: inhibitors of human PLK1 polo-box domain binding | P53350 | Plk1 PBD binding of FITC phosphopeptide, fluorescence polarization | Potency, µM, inactives show max response, negative = inhibition, actives largely listed as inhibitors | 2.8% of 360,000 active | AID 720504; further: series mostly up to about 57 µM; on the % scale 0 is the no-effect control and ±100 the full control effect; nearly all actives have a fitted effect of over 65% in size
G9a inh: blocks human histone lysine methyltransferase G9a | Q96KQ7 | G9a H3K9 monomethylation, AlphaScreen, 2 h | Potency, µM (series often up to 102 µM), without a hit: at the top dose activity, negative = inhibition, usual class: inhibitors | 8.8% of 350,000 active | AID 504332; further: on the % scale 0 is the no-effect control and ±100 the full control effect; nearly all actives have a fitted effect of over 75% in size
Target sequence (Q96KQ7 913-1193 limits assumed): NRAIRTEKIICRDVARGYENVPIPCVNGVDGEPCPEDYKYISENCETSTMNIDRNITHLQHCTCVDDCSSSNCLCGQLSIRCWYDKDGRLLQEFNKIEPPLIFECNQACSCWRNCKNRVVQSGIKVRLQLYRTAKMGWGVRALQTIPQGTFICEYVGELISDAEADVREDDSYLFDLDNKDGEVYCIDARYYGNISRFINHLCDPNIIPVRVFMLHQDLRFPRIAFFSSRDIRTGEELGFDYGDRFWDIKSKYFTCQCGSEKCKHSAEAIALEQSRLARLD
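Using a bead-based AlphaScreen, monomethylated H3K9 product from 2 h room-temperature reactions (G9a 20 nM, peptide 500 nM, SAM 20 uM) was detected with 0.5 ug/mL rabbit anti-H3K9me1 antibody.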
HP1b chromo inh: HP1-beta chromodomain-methylated histone interaction inhibition; 0.56% of 390,000 active; P83916; Potency, µM (top dose mostly 114 µM), for inactives: at the highest dose activity change, negative = inhibition, actives largely listed as inhibitors; AlphaScreen HP1-beta / biotin-H3K9me3 peptide binding; AID 540317; further: nearly all actives have a fitted effect of over 70% in size
Target sequence (P83916 whole entry, looked up): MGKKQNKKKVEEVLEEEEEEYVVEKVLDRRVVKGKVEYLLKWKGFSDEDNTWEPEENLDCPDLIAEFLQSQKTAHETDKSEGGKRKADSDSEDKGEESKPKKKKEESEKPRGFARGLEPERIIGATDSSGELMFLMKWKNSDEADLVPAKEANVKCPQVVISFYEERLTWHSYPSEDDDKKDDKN
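HP1-beta protein (50 nM final) preincubated 30 min at room temperature with biotinylated H3(1-18)K9me3 peptide (50 nM) in PBS pH 7.4, 0.01% Tween-20, then compound added for 30 min. AlphaScreen streptavidin donor/nickel chelate acceptor beads (10 ug/mL final), 30 min dark, luminescence read.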
An asterisk follows results filed as active; [ ] = dose if it differs, or a comment. The call rests on the fitted dose curve; in most records, active means well fitted curve in the direction sought with a large enough effect; inconclusive means small, poorly fitted or top-dose-only effect, or another doubt; inactive means no such curve, though single readings can be large; an effect the other way counts as inactive or inconclusive. Potency means the concentration at half of the fitted maximal effect.

COC(=O)c1sc(C(=O)OC)c(C(=O)OC)c1C(=O)OC was read as Sfp PPTase inh 26%, JMJD2A Tudor -1%, BAZ2B block 2%, PLK1 PBD inh -1%, G9a inh inconclusive and HP1b chromo inh 43%.
CCCCN(C)C(=O)C1CCN(Cc2cccc(OCc3ccccc3)c2)CC1 was read as Sfp PPTase inh -21%, JMJD2A Tudor 40µM*, BAZ2B block inconclusive, PLK1 PBD inh -7%, G9a inh 13µM* and HP1b chromo inh -8%.
`Cc1oc(-c2ccc(C(=O)NCc3ccccc3Cl)cc2)nc1CN1CCc2ccccc21` gave JMJD2A Tudor inconclusive, BAZ2B block inconclusive, G9a inh -31%[59 µM] and HP1b chromo inh -3%[57 µM].
`Cc1cc(C)cc(OC(C)C(=O)Nc2nonc2-c2ccc(Br)cc2)c1` (centres undefined) gave JMJD2A Tudor -15%, BAZ2B block -7%, G9a inh inconclusive and HP1b chromo inh 28%.
CCOc1ccc(NC(=O)c2ccc(F)c(S(=O)(=O)N(CC)Cc3ccccc3)c2)cc1 was read as JMJD2A Tudor -14%, BAZ2B block 2%, G9a inh -4%[59 µM] and HP1b chromo inh 34%.
Screening O=C(c1ccc2c3c(cccc13)CC2)C1CCCN(Cc2ccncc2)C1 (centres undefined) returned Sfp PPTase inh -6%, JMJD2A Tudor 56µM*, BAZ2B block inconclusive, PLK1 PBD inh -11%, G9a inh inconclusive and HP1b chromo inh -8%.
O=c1cc(O)c2ccc(O)cc2o1 was read as Sfp PPTase inh -9%, JMJD2A Tudor -7%, BAZ2B block -6%, PLK1 PBD inh -8%, G9a inh 18%[59 µM] and HP1b chromo inh 21%.
`Cc1cc(C)c(C#N)c(=N)o1` gave Sfp PPTase inh 14µM*, JMJD2A Tudor 79µM*, PLK1 PBD inh 4.7µM*, G9a inh 1.8µM* and HP1b chromo inh -58%.
For Cc1ccc(CNC(=O)c2ccc3c(=O)[nH]c4c(C(=O)NCC5CCCO5)sc(=S)n4c3c2)cc1 (centres undefined) the results were Sfp PPTase inh inconclusive, JMJD2A Tudor inconclusive, BAZ2B block 35µM*, PLK1 PBD inh inconclusive, G9a inh inconclusive and HP1b chromo inh -38%.
`Cc1ccc(-c2nc(CN3CCCCC3c3cccc(F)c3)c(C)o2)o1` (centres undefined) gave Sfp PPTase inh 4%, JMJD2A Tudor inconclusive, BAZ2B block -39%, PLK1 PBD inh 3%, G9a inh 40µM* and HP1b chromo inh -21%.
O=C1c2cccc3cccc(c23)C(=O)N1c1ccc2ncccc2c1 was read as Sfp PPTase inh inconclusive, JMJD2A Tudor 79µM*, BAZ2B block inconclusive, PLK1 PBD inh -2%, G9a inh 25µM* and HP1b chromo inh -17%.
COc1ccc2c(=O)cc(C(=O)O)oc2c1 was read as Sfp PPTase inh 6%, JMJD2A Tudor -10%, BAZ2B block -22%, PLK1 PBD inh -15%, G9a inh 56µM* and HP1b chromo inh 36%.
Screening CCOc1ccc(-c2nc(S(=O)(=O)c3ccccc3)c(NC)o2)cc1 returned Sfp PPTase inh 13%, JMJD2A Tudor -3%, BAZ2B block 1%, PLK1 PBD inh 3%, G9a inh 53% and HP1b chromo inh 30%.
For O=C1CN(c2nc(-c3cccs3)nc3sc4c(c23)CCCC4)CCN1 the results were Sfp PPTase inh inconclusive, JMJD2A Tudor -19%, BAZ2B block -30%, PLK1 PBD inh 27µM*, G9a inh 8%[12.7 µM] and HP1b chromo inh 36%.
Screening Cc1cccc(C)c1NC(=O)CCSCCc1ccccn1 returned JMJD2A Tudor -1%, BAZ2B block 6%, G9a inh -5%[59 µM] and HP1b chromo inh inconclusive.

Compound activity deposited in PubChem BioAssay by National Center for Advancing Translational Sciences (NCATS).
